Measured values taken from ChEMBL document CHEMBL4513216, “Probing the Open Global Health Chemical Diversity Library for Multistage-Active Starting Points for Next-Generation Antimalarials” (ACS Infect Dis, 2020).
Screen size: about 69,000 compounds; about 8,600 (12%) showed an effect of 50% or more. The full list was thinned out, with strong results kept by preference.

test system: Plasmodium berghei; assay: Screen against P. berghei liver stage (PbLuc), transformed with Luciferase, at 10uM; type: functional, HepG2; details: tested at 10 uM

| Compound | INHIBITION |
| --- | --- |
| CCCS(=O)(=O)N1CCN(CCOC)c2nc(C)ccc2C1 | 29.8% |
| CC(C)(C)Nc1c(C2CCN(C(=O)C(C)(C)C)CC2)nc2ccccn12 | 30.3% |
| COc1nc2cc(C)ccc2cc1CN(C)Cc1n[nH]c2c1CCCC2 | 28.15% |
| CC[C@@H](C)[C@@H](N)C(=O)Nc1cccc(-c2cnc(N(C)CCO)nc2)c1 | 8.53% |
| Cc1ccc(CNCC2CCCn3ccnc32)s1 (stereo not given) | 43.7% |
| c1csc(CN2CCn3c(Cn4cncn4)cnc3C2)n1 | 45.5% |
| CCOCC1CN(S(C)(=O)=O)Cc2cnn(CC3CCOCC3)c21 (stereo not given) | 30.1% |
| CCc1ncc2c(n1)CN(C(C)C(=O)Nc1ccc(Cl)cn1)CC2 (stereo not given) | 48.2% |
| COc1c(CNCc2ccc(C(=O)N(C)C)cc2)c(C)nn1C | 56.3% |
| OC1COCCN(Cc2cccc(N3CCOCC3)c2)C1 (stereo not given) | 15.9% |
| c1cc(-c2c[nH]c([C@@H]3COCCN3Cc3ncc[nH]3)n2)ccn1 | 54.7% |
| Cc1nc(Nc2ncc(C)s2)cc(C2CCCN2)n1 (stereo not given) | 67.15% |
| CC(=O)N1CCC(c2nc3ccc(NC4CCC4)cn3n2)CC1 | 9.51% |
| COCCCNC(=O)CN(C)C1CCCN(c2cccnn2)C1 (stereo not given) | -14.7% |
| N#Cc1cccnc1N1CCCC(CO)(Cc2ccc(F)cc2)C1 (stereo not given) | 85.5% |
| CC(C)Oc1cccc(F)c1C(C(=O)O)N1CCCN(C)CC1 (stereo not given) | 28.2% |
| COc1cccc(CNCC2(COc3cccnc3)C[C@@H](O)[C@@H](O)C2)c1 (stereo not given in full) | 46.4% |
| CC(C)c1cc(NCC(C)N2CCCC2)n2nccc2n1 (stereo not given) | 65.1% |
| CC(O)CNc1c(NCc2ccco2)c(=O)c1=O (stereo not given) | 18.2% |
| CCOc1ccc(C(=O)CCC(=O)N(C)Cc2snnc2C)cc1C | 29.7% |
| CCOCc1ccccc1NC(=O)NCC(c1cnn(C)c1)N(C)C (stereo not given) | 2.91% |
| Cc1ccc(NC2CCN(C(=O)c3ccsc3)CC2)nn1 | 31.8% |
| CCc1ncc(C(=O)N(C)Cc2cc(-c3ccncc3)no2)cn1 | 59.7% |
| O=C(O)[C@]12CCCN(Cc3ccccc3)C[C@H]1CN(c1ncccn1)C2 | 2.01% |

| Compound | INHIBITION |
| --- | --- |
| Cc1csc(NC(=O)CN2CCCC(Cn3nc(C)nc3C)C2)n1 (stereo not given) | 0.4% |
| Cc1ncsc1C(=O)N1CCN(Cc2cscn2)CC1 | 16% |
| Cc1nnsc1CN(C)Cc1ccc(C(=O)Nc2sccc2C#N)cc1 | 55.4% |
| COCCNc1cc(-c2ccccc2C(=O)O)c2cc[nH]c2n1 | 30.3% |
| Cc1cc2ncn(C(=O)N3CCCC3)c2cc1C | 22% |
| Cc1nc(CN2CCCC(c3nccs3)C2)cs1 (stereo not given) | 24.05% |
| COc1ccc(CC2CN(C(=O)c3ocnc3C)CCO2)cc1 (stereo not given) | 46.4% |
| N#Cc1c(N)nc2c(c1-c1c[nH]nc1C1CCCCC1)COCC2 | 11.5% |
| CC(C)N1CCCC(CNC(=O)CN(C)S(=O)(=O)c2ccccc2)C1 (stereo not given) | -3.21% |
| Cc1cc(CN2C[C@@H]3COC[C@]3(CN(C)C)C2)no1 | 18.8% |
| CC(C)(O)CN1CCN(C(=O)c2ccc(Cl)c3cccnc23)CC1 | 36.9% |
| CNc1cc(CCNC(=O)C2CCCC2)nc(-c2ccccn2)n1 | -9.34% |
| C=C(C)COc1cccc(C(=O)NC(C)c2nnn[nH]2)c1 (stereo not given) | 52.1% |
| CCc1onc(C)c1C(=O)N1CCC(c2cc3ncccc3cn2)CC1 | 17.1% |
| CCc1cccc(N2CCC(NC(=O)c3ccc(=O)[nH]n3)CC2)c1 | 21.9% |
| O=S(=O)(NC1=NCN(CCc2ccccc2)CN1)c1ccc(F)cc1 | -4.52% |
| CC(C)C(C)NC(=O)Nc1ccc(F)c(C(N)=O)c1 (stereo not given) | 1.75% |
| CCOC(=O)CNC(=O)NCc1cc(C)n(-c2ccccc2OC)c1C | 63.1% |
| Cc1cc(=O)n2nc(Oc3ccc(F)c(F)c3)sc2n1 | 42.5% |
| Cc1ccc2cc(C(=O)N3CCN(C(=O)c4ccoc4)CC3)[nH]c2c1 | 24.8% |
| Cc1cc(C(F)(F)F)nc(C2CCCN2S(C)(=O)=O)n1 (stereo not given) | 20.2% |
| Cc1ccc(NC(=O)C2CSCN2C(=O)c2cnsn2)c(C)c1 (stereo not given) | -50.6% |
| CC(C#N)CSc1ccccc1NCC(=O)NCc1ccccc1 (stereo not given) | 14.2% |
| Cc1nonc1OCCNC(=O)COc1ccc(Cl)cc1Cl | 7.38% |

| Compound | INHIBITION |
| --- | --- |
| O=c1[nH]cc(Nc2ccccc2)c(=O)[nH]1 | 43.8% |
| Cn1ccc(C(=O)NC2CCN(c3ncccn3)CC2)cc1=O | 18.4% |
| CS(=O)(=O)NC[C@H]1OC[C@H]2CN(CCc3ccccc3)CC[C@H]21 | 2.7% |
| CC(C)OCCC(=O)NCCc1csc(N2CCCC2)n1 | 48.3% |
| O=C(NC1CC1)[C@H]1CC[C@@H]2[C@@H](CCN2c2ncc(F)cn2)O1 | 50.1% |
| CC(=O)NC(CC(=O)Nc1ccc(C)cn1)c1ccccc1 (stereo not given) | 27.6% |
| O=C(CCN1C(=O)CCC1=O)Nc1ccc(OCC(F)(F)F)nc1 | 39.4% |
| CN(C)c1ccc(NC(=O)NCC2CCOC2)cn1 (stereo not given) | 77.85% |
| O=C1NCCCCC1NC(=O)N1CCCc2cc(F)ccc21 (stereo not given) | 58.9% |
| Cc1ccccc1C(=O)N1C[C@@H]2CCN(c3cccnc3)C[C@@H]2C1 | 68.4% |
| c1csc(CN2CCCC3(COCCN(c4cnccn4)C3)C2)c1 (stereo not given) | 18.3% |
| O=C(c1ccncc1F)N1CCCC1c1nc(-c2ccccc2)n[nH]1 (stereo not given) | 16.8% |
| Cc1occc1C(=O)N1CCCS1(=O)=O | 35.7% |
| CN1CCCC(CNC(=O)N(C)Cc2ccc(Cl)c(F)c2)C1 (stereo not given) | 31% |
| CN(Cc1ccco1)[C@@H]1CN(CC2CCOCC2)[C@@H]2CCCO[C@H]12 | 33.4% |
| O=C(CC1CCC2(CC1)CCN(Cc1nccs1)CC2)N1CC=CC1 | 35.2% |
| Cc1nn(C)c2c(=O)n(C)c(NCC3CCCO3)nc12 (stereo not given) | 49.1% |
| CC(C)N(Cc1ccc(C#N)cc1)C(=O)Nc1ccccn1 | 54.3% |
| O=C(c1ccc(Cl)o1)N1CCCC(c2cc(C(F)(F)F)[nH]n2)C1 (stereo not given) | 63.4% |
| c1cc(CN2CC[C@H]3O[C@@H](COCC4CCOCC4)CC[C@H]32)ccn1 | 52% |
| CCc1nc(CN2CCCCC2C(N)=O)cs1 (stereo not given) | -2.43% |
| CC(=O)c1ccc(N2CCC3(CCC(=O)N(CCCO)C3)CC2)nc1 | 30.9% |
| Cc1cc(CCC(N)=O)cc(C2CCCN2Cc2cnc(C)nc2)n1 (stereo not given) | 52% |
| Cc1noc(C)c1CN1C[C@H]2CN(Cc3cccc(F)c3)C[C@H]2C1 | 41.2% |

| Compound | INHIBITION |
| --- | --- |
| Cc1ccc(CNC(=O)CN2CCN(CCO)CC2)s1 | 5.64% |
| Cc1cc(C)c2nc(C)cc(C(=O)NC(C)c3nnn[nH]3)c2c1 (stereo not given) | 45.1% |
| CCn1nccc1CNC(=O)C1CCCO1 (stereo not given) | 17% |
| Cc1ccc(-c2nc(CN3CCN(CC(=O)N(C)C)CC3)cs2)o1 | 15.3% |
| O=C1CN(Cc2ccc3ccccc3n2)CCN1C1CCCC1 | 36% |
| Cc1cnc(CNC(=O)N(Cc2ccccc2)CC(C)(C)O)s1 | 15.7% |
| Cc1nn(C)c(C)c1NC(=O)c1cccc(CN2C[C@H]3CC[C@@H](C2)N3)c1 | 16% |
| O=C(c1ccc(N2CCOCC2)nc1)N1CCCC(n2cccn2)C1 (stereo not given) | 31.3% |
| Cc1cc(F)cc(CN2CCCn3nc(CNS(C)(=O)=O)cc3C2)c1 | 24.9% |
| c1cc(CNCc2cccc3c2OCCCO3)cc(Cn2cncn2)c1 | 53.1% |
| COCCNc1nc(NCCc2ccccc2)nc2nccnc12 | -14.9% |
| COC(=O)CNC(=O)c1nc(Cl)sc1C(C)C | -17.6% |
| O=C(C1CCOCC1)N1CCO[C@H]2[C@H](OCc3ccncc3)CC[C@@H]21 | 14.1% |
| CCCc1cncnc1N1CCC(NCCc2ccc(O)cc2)CC1 | 49.9% |
| COc1cccc(F)c1C(C)NC(=O)NCc1cnc(C)s1 (stereo not given) | -8.66% |
| CS(=O)(=O)c1cccc(C(N)c2ccc(F)cc2)c1 (stereo not given) | -9.76% |
| CCc1cnc(N2CCC3(CCN(Cc4cccc(C)c4)C3=O)C2)nc1 (stereo not given) | 60.5% |
| O=C(CCc1cc(O)no1)N1CCCC(OCc2cccnc2)C1 (stereo not given) | 23.6% |
| Cc1cc(C)n(CC(=O)N2CCC(c3cc4cccnc4[nH]3)CC2)n1 | 1.62% |
| COCc1nc(CN2C(=O)OC[C@@H]2C(C)C)no1 | 27.6% |
| CC(=O)NCCC(=O)NCc1cccnc1-n1cnc2ccccc21 | 60.1% |
| O=C(c1ccc2c(c1)CCC2)N1CCN(c2ccc(Cl)cn2)CC1 | 11.1% |
| Cc1cnc(Nc2nccnc2C2CCN(C)CC2)s1 | 7.39% |
| Cc1noc(C)c1CN1CCOCC12CCN(c1cnccn1)CC2 | 34.9% |

| Compound | INHIBITION |
| --- | --- |
| Cc1cnn(CC2CN(c3ncnc4ccccc34)CCO2)c1 (stereo not given) | 64.4% |
| Cc1cnc(CC2COCCN(C(=O)c3cncnc3)C2)cn1 (stereo not given) | -13.2% |
| CCN(CC)CCNC(=O)c1ccc(-n2ccc3ccccc32)s1 | 75.1% |
| COc1cccc(Nc2nc(C3CCCNC3)c3ccccn23)c1 (stereo not given) | -23.425% |
| CC(C)CCn1cc(C(C(=O)O)N2CCSCC2)cn1 (stereo not given) | 17.6% |
| Cc1nc2cc(-c3nccn3C)nn2c(N2CCCC(O)C2)c1C (stereo not given) | 6.335% |
| CN(C)S(=O)(=O)N1CCC2(CC1)CC(OCC1CC1)CO2 (stereo not given) | 28.2% |
| CCc1ncnc2c1CCN(C(=O)c1cccn1C)CC2 | 64.9% |
| Cc1ccc(NC2CCN(C(=O)c3c(C)oc(C)c3C)CC2)nn1 | 9.365% |
| c1cc(C2CCN(Cc3ccc4c(c3)OCO4)CC2)ccn1 | 19.4% |
| CC(C)c1noc(C(C)Nc2nccc(CCC(F)(F)F)n2)n1 (stereo not given) | 29.6% |
| O=C1CC2(CCN(C(=O)c3cccc(Cl)c3)CC2)CN1 | 55.7% |
| O=C(NCC1CCC(c2nnc(-c3cccnc3)o2)CC1)C1CC1 (stereo not given) | 50.8% |
| Cc1cc(C(=O)NCCC2CN(C)CCO2)c2cccc(C)c2n1 (stereo not given) | 45.9% |
| COc1cccc(OCC2CCCN(C3CCN(C(C)=O)CC3)C2)c1 (stereo not given) | 15.1% |
| CCS(=O)(=O)N1CCc2c(cnc(-c3cccnc3)c2C(=O)O)C1 | -1.26% |
| O=C(N1CCCC1)N1CC[C@H]2OCC[C@@]2(COc2ncccc2F)C1 | 4.1% |
| CN1CCN(Cc2cnn(-c3ccc(F)cc3)c2)[C@H]2CS(=O)(=O)C[C@H]21 | 69.8% |
| CN(C)c1cc(CNC(=O)c2cnccn2)ccn1 | -6.14% |
| CC(C)(N)c1cn(C2CCN(c3ncccc3Cl)CC2)nn1 | 30.4% |
| COc1cccc(C2CC(=O)Nc3nc(N4CCCCC4)sc32)c1OC (stereo not given) | 19.3% |
| Cc1cccc(CNC2(CCO)CCOCC2)c1C | 27.3% |
| CC(C)(C)CC(=O)NCC(=O)Nc1ccn(Cc2cccnc2)n1 | 21.6% |
| NC(=O)NCCC(=O)NCc1nn(-c2ccccc2)c2c1CCC2 | 15.115% |
